Measurements reported in PubChem BioAssay (NCATS).
Inconclusive results are not listed. A call without a number means that no potency is given here. Active and inactive are the calls of the source. The call rests on the fitted dose curve; in most records, active means well fitted inhibition curve with a large enough effect; inconclusive means small, poorly fitted or top-dose-only effect; inactive means flat fitted curve, though single readings scatter. Where a SMILES comes first, the peptide text is derived from it. Bridges are numbered along the chain shown (N, C = ends). [ ]: non-standard residue; d: D form. hArg = N=C(N)NCCCC[C@H](N)C(=O)O; Mpa = O=C(O)CCS

test system: CP252; assay: qHTS profiling for inhibitors of Plasmodium falciparum proliferation (AID 504749); further: nearly all actives have a fitted effect of over 60% in size; conditions: P. falciparum in erythrocytes, SYBR Green DNA, 72 h; series mostly up to 28.7 µM
Method in brief: (§1)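 P. falciparum-infected erythrocytes (0.3% parasitemia, 2.5% hematocrit final) were exposed to compounds for 72 h at 37 C in 5% CO2, then lysed with SYBR Green buffer overnight at room temperature; parasite DNA fluorescence was normalized to artemisinin and DMSO controls.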

SMILES | outcome
Cc1onc(-c2ccccc2)c1-c1ccc(S(N)(=O)=O)cc1 | inactive
COc1ccc(C(=O)NCc2ccc(OCCN(C)C)cc2)cc1OC | inactive
Cc1ccsc1C(=CCCN1CCC[C@@H](C(=O)O)C1)c1sccc1C | inactive
CCCCCCCC(=O)OCC(COC(=O)CCCCCCC)OC(=O)CCCCCCC | inactive
CN/C(=C\[N+](=O)[O-])NCCSCc1csc(CN(C)C)n1 | inactive
CCN1CC(CCN2CCOCC2)C(c2ccccc2)(c2ccccc2)C1=O (centres undefined) | inactive
NS(=O)(=O)c1ccc(C(=O)O)cc1 | inactive
CCOC(N)=O | inactive
Cc1c(NC(C)C)c(=O)n(-c2ccccc2)n1C | inactive
CCOc1ccc(C(=O)OCCN(CC)CC)cc1 | inactive
O=C(OOC(=O)c1ccccc1)c1ccccc1 | inactive
C=CCSCC1Nc2cc(Cl)c(S(N)(=O)=O)cc2S(=O)(=O)N1 (centres undefined) | inactive
Cc1c(NC(=O)c2cccnc2)c(=O)n(-c2ccccc2)n1C | inactive
CCCCCCCCCCC(CO)CCCCCCCC (centres undefined) | inactive
CCOc1cc(NC(C)=O)ccc1C(=O)OC | inactive
Cc1ncc(CO)c(CN)c1O | inactive
NS(=O)(=O)c1ccc(NC(=O)CCC(=O)O)cc1 | inactive

test system: CP256; assay: as above; conditions: P. falciparum in erythrocytes, SYBR Green DNA, 72 h; series mostly up to 28.7 µM
Method in brief: as §1

SMILES | outcome
O=C(Cn1ccnc1[N+](=O)[O-])NCCO | inactive
Cc1c(C)c2c(c(C)c1OC(=O)c1cccnc1)CC[C@@](C)(CCC[C@H](C)CCC[C@H](C)CCCC(C)C)O2 | inactive
COc1ccc2cc(CCC(C)=O)ccc2c1 | inactive
CN(C/C=C/C#CC(C)(C)C)Cc1cccc2ccccc12 | inactive
CCN(CC)CCc1nc(-c2ccccc2)no1 | inactive
COc1nccnc1NS(=O)(=O)c1ccc(N)cc1 | inactive
Cn1c([N+](=O)[O-])cnc1COC(N)=O | inactive
COC(=O)c1ccc(O)cc1 | inactive
CC[N+](CC)(CC(=O)Nc1c(C)cccc1C)Cc1ccccc1 | inactive
CC1CCN(CCCC(=O)c2ccc(F)cc2)CC1 | inactive
COc1ccccc1OC(=O)Oc1ccccc1OC | inactive
CN1CCCN=C1COC(=O)C(O)(c1ccccc1)C1CCCCC1 (centres undefined) | inactive
O=C(/C=C/c1ccccc1)OCc1ccccc1 | inactive
Cc1c(Cn2ccnc2)c2ccccc2n1CCC(=O)O | inactive
NC(=O)[C@@H]1CSSCCC(=O)N[C@@H](CCCCN=C(N)N)C(=O)NCC(=O)N[C@@H](CC(=O)O)C(=O)N[C@@H](Cc2c[nH]c3ccccc23)C(=O)N2CCC[C@H]2C(=O)N1 ([Mpa][hArg]GDWPC-NH2; disulfide 1-7) | inactive
N[C@@H](Cc1ccc(O)cc1)C(=O)O | inactive
CC1CCc2cc(F)cc3c(=O)c(C(=O)O)cn1c23 (centres undefined) | inactive
C[C@@H]1O[C@@H](OC[C@H]2O[C@@H](Oc3c(-c4ccc(O)c(O)c4)oc4cc(O)cc(O)c4c3=O)[C@H](O)[C@@H](O)[C@@H]2O)[C@H](O)[C@H](O)[C@H]1O | inactive

SMILES | outcome
Cc1onc(-c2ccccc2)c1-c1ccc(S(N)(=O)=O)cc1 | inactive
COc1ccc(C(=O)NCc2ccc(OCCN(C)C)cc2)cc1OC | inactive
Cc1ccsc1C(=CCCN1CCC[C@@H](C(=O)O)C1)c1sccc1C | inactive
CCCCCCCC(=O)OCC(COC(=O)CCCCCCC)OC(=O)CCCCCCC | inactive
CN/C(=C\[N+](=O)[O-])NCCSCc1csc(CN(C)C)n1 | inactive
CCN1CC(CCN2CCOCC2)C(c2ccccc2)(c2ccccc2)C1=O (centres undefined) | inactive
NS(=O)(=O)c1ccc(C(=O)O)cc1 | inactive
CCOC(N)=O | inactive
Cc1c(NC(C)C)c(=O)n(-c2ccccc2)n1C | inactive
CCOc1ccc(C(=O)OCCN(CC)CC)cc1 | inactive
O=C(OOC(=O)c1ccccc1)c1ccccc1 | inactive
C=CCSCC1Nc2cc(Cl)c(S(N)(=O)=O)cc2S(=O)(=O)N1 (centres undefined) | inactive
Cc1c(NC(=O)c2cccnc2)c(=O)n(-c2ccccc2)n1C | inactive
CCCCCCCCCCC(CO)CCCCCCCC (centres undefined) | inactive
CCOc1cc(NC(C)=O)ccc1C(=O)OC | inactive
Cc1ncc(CO)c(CN)c1O | inactive
NS(=O)(=O)c1ccc(NC(=O)CCC(=O)O)cc1 | inactive

test system: CP260; assay: as above; conditions: P. falciparum in erythrocytes, SYBR Green DNA, 72 h; series mostly up to 28.7 µM
Method in brief: as §1

SMILES | Potency
O=C(Cn1ccnc1[N+](=O)[O-])NCCO | inactive
Cc1c(C)c2c(c(C)c1OC(=O)c1cccnc1)CC[C@@](C)(CCC[C@H](C)CCC[C@H](C)CCCC(C)C)O2 | inactive
COc1ccc2cc(CCC(C)=O)ccc2c1 | inactive
CN(C/C=C/C#CC(C)(C)C)Cc1cccc2ccccc12 | inactive
COc1nccnc1NS(=O)(=O)c1ccc(N)cc1 | inactive
Cn1c([N+](=O)[O-])cnc1COC(N)=O | inactive
COC(=O)c1ccc(O)cc1 | inactive
CC[N+](CC)(CC(=O)Nc1c(C)cccc1C)Cc1ccccc1 | inactive
CC1CCN(CCCC(=O)c2ccc(F)cc2)CC1 | inactive
COc1ccccc1OC(=O)Oc1ccccc1OC | inactive
CN1CCCN=C1COC(=O)C(O)(c1ccccc1)C1CCCCC1 (centres undefined) | inactive
O=C(/C=C/c1ccccc1)OCc1ccccc1 | inactive
Cc1c(Cn2ccnc2)c2ccccc2n1CCC(=O)O | inactive
NC(=O)[C@@H]1CSSCCC(=O)N[C@@H](CCCCN=C(N)N)C(=O)NCC(=O)N[C@@H](CC(=O)O)C(=O)N[C@@H](Cc2c[nH]c3ccccc23)C(=O)N2CCC[C@H]2C(=O)N1 ([Mpa][hArg]GDWPC-NH2; disulfide 1-7) | inactive
N[C@@H](Cc1ccc(O)cc1)C(=O)O | inactive
CC1CCc2cc(F)cc3c(=O)c(C(=O)O)cn1c23 (centres undefined) | inactive

SMILES | Potency
C[C@@H]1O[C@@H](OC[C@H]2O[C@@H](Oc3c(-c4ccc(O)c(O)c4)oc4cc(O)cc(O)c4c3=O)[C@H](O)[C@@H](O)[C@@H]2O)[C@H](O)[C@H](O)[C@H]1O | inactive
Cc1onc(-c2ccccc2)c1-c1ccc(S(N)(=O)=O)cc1 | inactive
COc1ccc(C(=O)NCc2ccc(OCCN(C)C)cc2)cc1OC | inactive
Cc1ccsc1C(=CCCN1CCC[C@@H](C(=O)O)C1)c1sccc1C | inactive
CCCCCCCC(=O)OCC(COC(=O)CCCCCCC)OC(=O)CCCCCCC | inactive
CN/C(=C\[N+](=O)[O-])NCCSCc1csc(CN(C)C)n1 | inactive
CCN1CC(CCN2CCOCC2)C(c2ccccc2)(c2ccccc2)C1=O (centres undefined) | inactive
NS(=O)(=O)c1ccc(C(=O)O)cc1 | inactive
Cc1c(NC(C)C)c(=O)n(-c2ccccc2)n1C | inactive
CCOc1ccc(C(=O)OCCN(CC)CC)cc1 | inactive
O=C(OOC(=O)c1ccccc1)c1ccccc1 | inactive
Cc1c(NC(=O)c2cccnc2)c(=O)n(-c2ccccc2)n1C | inactive
CCCCCCCCCCC(CO)CCCCCCCC (centres undefined) | inactive
CCOc1cc(NC(C)=O)ccc1C(=O)OC | inactive
Cc1ncc(CO)c(CN)c1O | inactive
NS(=O)(=O)c1ccc(NC(=O)CCC(=O)O)cc1 | inactive
